# About 13,000 (27%) of roughly 48,000 compounds showed an effect of 50% or more. The list shows a part of the results.
# System: Wolbachia pipientis
# Assay: Anti-Wolbachia Cell-Based Screen
# Format: functional
# Design: scale not given: in the data most compounds retested in dose-response had high values
# Details: 5 µM
row,Structure (SMILES),Percent Effect
1,Cc1cn2c(n1)CCC(NS(=O)(=O)c1ccc(C)s1)C2 (stereo unspecified),-1.096%
2,COC(=O)C1CCCCN1Cc1cccc(C(=O)NCc2ccco2)c1 (stereo unspecified),0.7191%
3,CN(C)[C@@H]1CCN(c2ncccn2)[C@H]1Cc1cccnc1.O=C(O)C(F)(F)F.O=C(O)C(F)(F)F,5.907%
4,NC(=O)c1ccc(OCC(=O)NC2CCc3c(F)cccc32)cc1 (stereo unspecified),-9.741%
5,COCC(=O)N1CCC2(CC1)CC(CC(=O)NC1CC1)c1ccccc12 (stereo unspecified),-16.01%
6,NCCCC(=O)N1CCC2(CC1)CN(C(=O)c1ccc(Cl)cc1)CCO2,114.9%
7,Cc1cccc(Oc2nccnc2C2CCN(C(=O)C(C)(C)N)CC2)c1,110.7%
8,CC(CO)N1CCN(C(=O)OC(C)(C)C)CC1 (stereo unspecified),-0.0103%
9,CC(=O)N1CCN(c2nc(C(F)(F)F)nc3sc(C)c(C)c23)CC1,10.88%
10,CCCN(Cc1cccnc1)C(=O)C1CCN(Cc2ccco2)CC1,2.103%
11,COCC(=O)NC1CC2(CCN(CCO)CC2)c2ccccc21.O=C(O)C(F)(F)F (stereo unspecified),86.71%
12,Cc1ccc(N2CC[C@H](OCC3CC3)[C@@H]2Cc2ccncc2)nn1,112.9%
13,COc1ccc(Cl)cc1CS(=O)(=O)CC(=O)N(C)Cc1ccccc1F,-1.573%
14,COCC1c2c(cnn2CC2CC2)CCN1Cc1ccsc1.O=C(O)C(F)(F)F.O=C(O)C(F)(F)F (stereo unspecified),107.6%
15,Fc1cccc(-c2nnn3c2COCC(CNCc2nccs2)C3)c1.O=C(O)C(F)(F)F (stereo unspecified),-16.94%
16,O=C(NCC1CCCOC1)c1ccc(-c2ccccc2)[nH]c1=O (stereo unspecified),111.2%
17,Cc1cc(S(=O)(=O)Nc2onc(C)c2C)sc1C,-16.29%
18,Cc1nc(COc2nc(C(C)C)no2)cs1,5.061%
19,O=C(NCCn1ccnc1-c1cc2n(n1)CCCNC2)c1ccncc1,-0.5813%
20,O=C(c1cnc(C2CC2)nc1)N1CCC(N2CCC(O)CC2)CC1,-12.63%
21,Cc1c(-c2ccccc2)ncn1CCCNc1cccnc1,-10.09%
22,NC(=O)NCC(=O)N1C[C@H]2CC[C@@H]1CN(Cc1ccccc1)C2,-2.465%

row,Structure (SMILES),Percent Effect
1,CSc1ccccc1C(C(=O)O)N1CCN(Cc2ccccn2)CC1 (stereo unspecified),5.13%
2,O=C(O)C(F)(F)F.O=C(O)C(F)(F)F.O=C(c1ccsc1)N1CCOC2(CCN(Cc3cccnc3)CC2)C1,-15.45%
3,CCCS(=O)(=O)N1CCC2(CN(c3ccsc3)C(=O)CN2C)C1.O=C(O)C(F)(F)F (stereo unspecified),2.599%
4,COc1cc2c(cc1OC)CCN(C(=O)Cn1nc(C)cc1C)CC2,0.6612%
5,O=C(O)C(F)(F)F.O=C(c1ccnnc1)N1C[C@@H]2C[C@@H](c3nc(C4CC4)cs3)O[C@@H]2C1,114.8%
6,CCOCC1COCCC12CCN(C(=O)C1=CCCC1)CC2 (stereo unspecified),-18.23%
7,COCCN1C[C@H]2CC[C@@H]1CN(CC(=O)Nc1ccn(C)n1)C2,0.2654%
8,CN(CCN1CCCC1=O)CC(c1cccs1)N1CCOCC1 (stereo unspecified),-4.192%
9,Cn1cccc1C1CCCN1C(=O)NCCCn1cccn1 (stereo unspecified),-1.835%
10,Cc1nc[nH]c1CN(Cc1ccccc1F)C1CC(C)(C)NC(C)(C)C1.O=C(O)CC(O)(CC(=O)O)C(=O)O,111.6%
11,CNC(=O)c1ccc(C(=O)N2CCCC(n3nc(C)cc3C)C2)cn1 (stereo unspecified),97.01%
12,COc1cccc2c1N(Cc1nc3c(cnn3C)c(=O)[nH]1)CCC2,-0.8657%
13,Cc1sc2nc(C(F)(F)F)nc(N3CCC(NS(C)(=O)=O)CC3)c2c1C,11.4%
14,CCn1nc(C)c(CNC(=O)NCC(C)(O)c2ccccc2)c1C (stereo unspecified),3.084%
15,CNC(=O)c1cccc(CNC(C)c2cc(C)ccc2OC(F)F)c1 (stereo unspecified),2.562%
16,Cc1ccnc(N2CCC(C(N)=O)CC2)n1,120.1%
17,CCN(CC)CCn1cnc(-c2ccccc2)c1-c1cnc(C)s1,-4.484%
18,N#Cc1ccc(C(=O)N2CCC3(CC2)C(=O)Nc2ccccc23)cn1,-3.857%
19,Nc1nccnc1CC1CCCN(Cc2ccnc3ccccc23)C1 (stereo unspecified),254.5%
20,Cn1cc(C(O)CNC(=O)c2cc(Br)ccc2Cl)cn1 (stereo unspecified),133.1%
21,CCOCc1ncn2c1CN(C(=O)c1ccoc1)CC2,-9.138%
22,CC(C)(C)CN(CCC#N)C(=O)Cc1ccc(-n2cnnn2)cc1,-11.58%

row,Structure (SMILES),Percent Effect
1,COCCN1CC2(CCC1=O)CCN(Cc1cc(F)ccc1Cl)CC2,8.376%
2,Cc1nn(C)c(C)c1CN(C(=O)c1cnc(O)cn1)C(C)C,-5.966%
3,CN(C)c1nccnc1C1CCN(c2cnccn2)CC1,116.7%
4,Cc1nc(C)n(CC2CCCN2CCOc2ccc(C#N)cc2)n1 (stereo unspecified),-3.46%
5,Cc1cnn(CC2CCCN2C(=O)c2ccc(F)cc2Cl)c1 (stereo unspecified),118%
6,Cc1ccc(-n2cc(C)cn2)c(NC(=O)NC2(C)CCOC2)c1 (stereo unspecified),1.139%
7,O=C1CC2(CCN(Cc3cccs3)C2)CN1c1cccc(F)c1 (stereo unspecified),17.5%
8,CN(Cc1cnn(C)c1)C1CCN(c2cccc(-c3cscn3)c2)CC1,-7.204%
9,CN1CC(c2ccccc2)CC12CCN(C(=O)c1ccc(F)cc1)CC2 (stereo unspecified),-4.742%
10,Cc1ccc(C(=O)N2CC[C@H]3[C@@H]2CCC(=O)N3c2cccnc2)o1.O=C(O)C(F)(F)F,-21.39%
11,CC(=O)c1cccc(OCCCC(=O)NCC2CCCN2C)c1 (stereo unspecified),-10.21%
12,NC(=O)CS(=O)(=O)Cc1ccc(OCc2ccc(F)cc2)cc1,-22.33%
13,COC1CCCN(C(=O)NCC(C)(C)SC)C1 (stereo unspecified),-6.562%
14,CC(NC(=O)CN1C=Nc2ccccc2S1(=O)=O)c1ccccc1 (stereo unspecified),1.961%
15,CC(C)CNc1cc(-c2c[nH]nc2C2CCN(C(=O)C3CC3)C2)ccn1 (stereo unspecified),239.9%
16,CN(C)CCOCC1CN(Cc2cccc(F)c2)Cc2nccn2C1.O=C(O)C(F)(F)F.O=C(O)C(F)(F)F (stereo unspecified),63.4%
17,O=C(CCN1CCOC(C(F)(F)F)C1)NCc1ccccc1Cl (stereo unspecified),4.795%
18,O=C(N1CCCC(n2cncn2)C1)C1(c2ccccc2F)CCCC1 (stereo unspecified),104.1%
19,NC(=O)COc1ccc(C(=O)N2CCCC(n3ccnc3)C2)cc1 (stereo unspecified),96.26%
20,CC(NC(=O)N1CCN(c2ncccn2)CC1)c1ccc(C#N)cc1 (stereo unspecified),-9.134%
21,CCCn1cc(-c2cc(C(=O)N(C)C)c3ccc(OC)cc3n2)cn1,91.31%
22,COc1ccc(CNC(=O)NC2CCN(c3ccccc3)C2=O)cc1 (stereo unspecified),-1.645%

row,Structure (SMILES),Percent Effect
1,CNc1ncc(CN2CCC(c3nnsc3S(C)(=O)=O)CC2)cn1,122%
2,CC(NC(=O)N1CCC(CC(N)=O)CC1)c1csc2ccccc12 (stereo unspecified),-9.558%
3,CN(C)C(=O)N1CC2(CCOCC2)c2cc(NC(=O)CCO)ccc21,-8.643%
4,O=C(Nc1cccc(OC(F)F)c1)C1CN(S(=O)(=O)C2CC2)C1,10.08%
5,Cc1cccc(Nc2nccnc2C2CCCN2CC(N)=O)n1 (stereo unspecified),127.5%
6,COc1cccc(OCCN2CC[C@@](O)(C3CCOCC3)[C@H](C)C2)c1,98.26%
7,CC(C)(O)CCc1ccc(C(=O)NCC2CCCOC2)cc1 (stereo unspecified),-16.45%
8,O=C(Nc1nncs1)NC1CCc2ccccc21 (stereo unspecified),-2.226%
9,Cn1cc(NC(=O)NCc2ccsc2)ccc1=O,-5.862%
10,Cc1csc(N2CCN(C(=O)CCC(=O)c3ccc(C)s3)CC2)n1,7.228%
11,O=C(C1CCCO1)N1CCCC2(CCN(c3cccnc3)CC2)C1.O=C(O)C(F)(F)F (stereo unspecified),111.1%
12,O=C(NCc1nc(-c2ncccn2)no1)c1ccc(C2CCCO2)s1 (stereo unspecified),1.896%
13,Cc1ccc(CN2CC(C(=O)NC(C)C)C3(CCOCC3)C2)s1.O=C(O)C(F)(F)F (stereo unspecified),1.411%
14,Cc1c(Cl)c(C(=O)N2CC[C@H](N3CCOCC3)[C@H](CCCO)C2)nn1C,-7.195%
15,COc1ccc(F)c(CN2CCCC(O)(CNCc3ccon3)C2=O)c1 (stereo unspecified),-2.252%
16,c1nc(N2CCCCC2Cn2cncn2)c2ccsc2n1 (stereo unspecified),0.5498%
17,Cc1nc(N2CCC3(CCCN(CCO)C3=O)C2)c2sccc2n1 (stereo unspecified),-11.1%
18,Cc1ncsc1CCN(C)C(=O)c1ncccc1O,-5.816%
19,CCOc1cc(C)c(-c2cc(N)[nH]n2)cc1OCC,103.8%
20,C1CCN(CCOC2CCNC2)CC1.Cl.Cl (stereo unspecified),-5.434%
21,O=C1CN(c2ccc(CNc3cncc(-n4cccn4)n3)cc2)CCN1,17.5%
22,O=C(c1ccco1)N1CCC2(CCOC2)C1 (stereo unspecified),5.675%

row,Structure (SMILES),Percent Effect
1,O=C1NCCCCC1SCc1coc(-c2ccccc2)n1 (stereo unspecified),-18.22%
2,Cc1cccc2sc(NC(=O)CN3CCC(C)CC3)nc12,-4.691%
3,CCn1ccc(NC(=O)CN2C(=O)CC(C)(C)c3ccccc32)n1,127.7%
4,Cc1cc(C)cc(OCCC(=O)NC2CC(=O)N(C)C2)c1 (stereo unspecified),-4.77%
5,Cc1cnn(CC(=O)Nc2cc(-n3nnnc3C3CC3)ccc2F)c1,-3.572%
6,O=S(=O)(Nc1cnc(N2CCCC2)nc1)c1ccc(OC(F)(F)F)cc1,113.1%
7,CN(C)c1nc(NCc2cccnc2N)ncc1F,20.84%
8,CC(=O)Nc1cccc(CNC(=O)N(C)Cc2ccccc2)c1,-8.333%
9,Cc1nccc(C2CN(C(=O)c3cncnc3)C2)n1,123.7%
10,CC(NCC(=O)NCC(=O)Nc1ccc(F)cc1)c1cccs1 (stereo unspecified),91.77%
11,CN(C)C(=O)COCC1CN(Cc2ccoc2)Cc2ncn(C)c21.O=C(O)C(F)(F)F.O=C(O)C(F)(F)F (stereo unspecified),111.6%
12,COCCC(=O)N1CCC2(CCN(Cc3cccc(F)c3)C2)C1 (stereo unspecified),0.08604%
13,O=c1cc(CN2CCC(CCc3ccc(O)cc3)CC2)[nH]c(=O)[nH]1,-18.62%
14,CC(C)(C)c1ccc(=O)n(CN2CCCC(C(F)(F)F)C2)n1 (stereo unspecified),-4.138%
15,COc1ccc(C(=O)Nc2nncs2)cn1,-3.004%
16,Cc1ccc(C(=O)Nc2ccccc2F)n1C,94.36%
17,COc1ccccc1N1CCC(CNS(=O)(=O)c2cccs2)C1 (stereo unspecified),-9.312%
18,Cc1n[nH]c(C)c1CCN(C)C(=O)c1ccc(CN2CCCCC2)cc1,-26.72%
